Screening data as filed in PubChem.
MEX-5 binding = C. elegans MEX-5 TCR-2 RNA binding activity; Q9XUB2; MEX-5/FITC-TCR2 RNA binding, fluorescence polarization; active compounds read low; activity score (negative = inhibition of binding), % at 10 µM; 0.38% of 300,000 active;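 active = inhibition past about -25% in most replicates, and total fluorescence under double the plate's negative control median, limit read from the data; inconclusive = replicates evenly split on the limit, or fluorescence at least double controls; inactive = too little inhibition in most replicates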;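 also: 0% = DMSO and -100% = 5 µM competing unlabeled TCR2 RNA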
MCL1-BIM inh = MCL1-BIM-BH3 interaction inhibition (human); 0.68% of 320,000 active; inhibition, % at 10.9 µM; GST-MCL1 / FITC-Bim-BH3 fluorescence polarization; Q07820;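 active = inhibition above the mean inhibition of all tested compounds plus 3 SD, set per campaign, cut at about 40% in these data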;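 also: 0% = DMSO wells and 100% = unlabeled Bim-BH3 peptide control; higher means more loss of mP so more displacement of Bim peptide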
EBV gp42 inh = EBV gp42 inhibition | 0.42% of 220,000 active | Fluorescence polarization binding assay, mP read-out | AID 1085 | Q1HVG2 | inhibition, % (tested at 21.74 µM); in the data active = inhibition above about 50%
Bcl-xL primary = Bcl-xL (human) inhibition; GST-Bcl-xL / FITC-Bim BH3 peptide fluorescence polarization; inhibition, % at 10.9 µM; 0.7% of 320,000 active; Q07817; AID 2129;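 active = inhibition above the mean of all tested compounds plus 3 SD, cutoff set per campaign, cut at about 30% in these data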;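 also: 0% = DMSO wells and 100% = unlabeled Bim-BH3 peptide competitor; inhibitors lower millipolarization by displacing the labeled peptide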
eLon inh = E. coli protease La inhibition; P0A9M0; purified E. coli Lon protease, fluorescence polarization; inhibition, % at 7.94 µM; 0.42% of 360,000 active; AID 602123; in the data active = inhibition above about 13%, passing the limit was not always enough;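 also: 0% = enzyme with probe and DMSO and 100% = no enzyme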
Target sequence (P0A9M0 whole entry, looked up): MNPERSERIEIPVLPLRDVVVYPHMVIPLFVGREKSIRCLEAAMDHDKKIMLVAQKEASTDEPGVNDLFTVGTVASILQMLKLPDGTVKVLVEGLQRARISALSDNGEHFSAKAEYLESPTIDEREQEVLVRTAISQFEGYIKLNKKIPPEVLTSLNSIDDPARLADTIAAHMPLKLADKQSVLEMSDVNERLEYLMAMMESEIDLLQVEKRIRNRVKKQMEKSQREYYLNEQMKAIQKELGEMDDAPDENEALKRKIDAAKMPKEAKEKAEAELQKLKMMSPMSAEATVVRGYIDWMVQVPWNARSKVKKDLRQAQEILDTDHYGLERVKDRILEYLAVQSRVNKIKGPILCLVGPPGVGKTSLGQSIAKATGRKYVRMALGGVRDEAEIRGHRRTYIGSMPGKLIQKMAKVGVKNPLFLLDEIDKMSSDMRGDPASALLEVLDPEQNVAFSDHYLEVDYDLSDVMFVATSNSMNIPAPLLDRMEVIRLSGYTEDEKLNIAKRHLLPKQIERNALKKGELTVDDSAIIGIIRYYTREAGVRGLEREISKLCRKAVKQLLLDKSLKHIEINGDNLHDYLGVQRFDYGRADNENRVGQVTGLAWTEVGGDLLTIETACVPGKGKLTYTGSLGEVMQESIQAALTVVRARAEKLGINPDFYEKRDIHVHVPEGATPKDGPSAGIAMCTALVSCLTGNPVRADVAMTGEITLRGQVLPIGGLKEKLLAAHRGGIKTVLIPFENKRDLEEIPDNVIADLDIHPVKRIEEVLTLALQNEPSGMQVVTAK
GLD-1 TGE inh = GLD-1-TGE RNA interaction inhibition (C. elegans) | Q17339 | purified GLD-1 + fluorescein TGE RNA, fluorescence polarization | inhibition, % at 5.96 µM | 0.44% of 320,000 active;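 active = percent inhibition above a per-plate cutoff, the plate mean of test compounds plus 3 SD, cut at about 30% in these data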;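 also: 0% = DMSO wells with GLD-1 and probe and 100% = wells lacking GLD-1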
Numbers without * were called inactive; ? = inconclusive; · = no result given. Compounds with a hit are over-represented: about 1.5% of the library has one in this group of screens.

SMILES	MEX-5 binding	MCL1-BIM inh	EBV gp42 inh	Bcl-xL primary	eLon inh	GLD-1 TGE inh
CCOC(=O)c1ccc(NC(=O)c2nc[nH]c2C(=O)N(C)CCO)cc1	·	·	·	·	-2	·
Cc1ccc2cccc(NC(=S)NC(=O)c3ccccc3)c2n1	2	9	-8	5	-13	5
CC1(C)CC(O)CC(C)(C)N1CC(O)COCc1ccccc1 (centres undefined)	3	3	·	6	0	3
CCCCN1C(=O)/C(=C2/Sc3ccc(OC)cc3N2CC)SC1=S	-26*	6	·	2	-2	-3
CO[C@H]1O[C@H](C)[C@@H](O)C[C@H]1NC(=O)OCc1ccccc1	-2	-5	·	5	-3	1
O=[N+]([O-])c1cc(CN2CCOCC2)c2cccnc2c1O	·	·	87*	·	·	·
Cc1ccc2cc3c(N)c4c(C)ccc(C)c4nc3nc2c1	-4	·	148*	·	5	·
Cc1ccc(C23CC4CC(CC(C(=O)OCC(=O)NC5CCS(=O)(=O)C5)(C4)C2)C3)cc1 (centres undefined)	-1	-12	-24	8	-7	4
Cc1nc(S/C(=C/c2ccc(-c3ccc(C(=O)O)cc3)o2)C(=O)O)n[nH]1	-80*	15	-20	8	-47	-9
CCNc1ccccc(-c2ccc3ccccc3n2)c1=O	-1	27	15	22	-13	13
COc1ccc(N2C(=O)C3C(C2=O)C(C(=O)c2ccc(Cl)cc2)N2CCCC32)cc1 (centres undefined)	1	4	-8	17	-12	17
O=C(CC[C@H]1O[C@@H](n2ccc(=O)[nH]c2=O)[C@H](O)[C@@H]1O)N1CCN(Cc2cccc3ccccc23)CC1	·	·	·	·	0	·
CC1CCc2c(sc(NC(=O)CCC(=O)O)c2C(=O)NC2CC2)C1 (centres undefined)	-6	10	·	10	0	-2
CCOCCCNC(=O)/C(C#N)=C/c1ccc([N+](=O)[O-])o1	-1	34	7	34*	-35	46*
O=c1c2ccccc2c(C=Nc2cccc(O)c2)c(O)n1-c1ccc2c(c1)OCO2	-4	5	51*	-2	-10	2
NC(=O)CSc1ccc(-c2ccc(F)cc2)nn1	4	3	-5	-2	4	4
CC(C)(C)N1C(=O)Cc2c1nc(N)c1c(N)nc(N3CCCCC3CO)c(C#N)c21 (centres undefined)	-3	56*	-7	30	50*	12
CCCNC(=O)c1cc(C2CCCCN2C(=O)c2ccc3c(c2)CCO3)on1 (centres undefined)	·	·	·	·	-4	·
COc1ccc(NS(=O)(=O)c2cc(NS(=O)(=O)c3cc(C(=O)O)ccc3OC)ccc2C)cc1	·	·	·	·	-5	·
CCCCNc1cc(Cl)nc(N)n1	4	28	30	30*	-6	12
N=c1c(C(=O)NCc2ccco2)cc2c(=O)n3ccccc3nc2n1Cc1ccccc1	-5	48*	8	38*	1	11
CN(C)c1ccc(C(=O)/C=C/c2cccnc2)cc1	-18	-9	·	-7	-1	-5
CCCN(CCC)S(=O)(=O)c1ccc(C(=O)OCCN2C(=O)c3cccc4c(N5CCOCC5)ccc(c34)C2=O)cc1	?	-15	135*	4	-44	-12
CCN(CC(=O)Nc1c(F)cccc1F)C(=O)C1CC1	·	1	·	3	-9	4
N#C/C(=C\C1=C(N2CCOCC2)C(=C\c2ccc(Cl)cc2)/CC1)C(=O)Nc1ccccc1F	-3	-6	124*	4	-153	5
SMILES	MEX-5 binding	MCL1-BIM inh	EBV gp42 inh	Bcl-xL primary	eLon inh	GLD-1 TGE inh
CCOC(=O)C1=C(O)/C(=C/c2ccc(-c3ccccc3C(=O)O)o2)SC1=Nc1ccc(C)cc1	·	·	·	·	-98	·
Cc1nn(-c2ccccc2)c(N2CCCC2)c1/C=N/NC(=O)c1cc(-c2cccnc2)nc2ccccc12	-28*	9	-1	6	7	8
CCCc1nnc(NC(=O)CCC(=O)N2CCN(Cc3ccc(Cl)cc3)CC2)s1	1	3	·	1	-1	2
c1ccc2c3c([nH]c2c1)C1(CCCCC1)NCC3	4	-3	-11	1	-5	3
Cc1cc(C)nc(NS(=O)(=O)c2ccc(NC(=O)c3cc4c(=O)n5cccc(C)c5nc4n3C)cc2)n1	0	31	·	30*	5	5
CCOC(=O)COn1c(=O)c(-c2ccc(OC)cc2)[n+]([O-])c2ccccc21	1	-1	·	4	6	2
CC(C)c1cc[n+](-c2nc([O-])sc2C=O)cc1	-22	45*	30	42*	-15	12
O=C1c2cccc3cccc(c23)C(=O)C1(O)O	-59*	3	·	11	5	6
O=C(CNC(=O)N1CC(=O)Nc2ccccc21)Nc1cc(Cl)ccc1Cl	2	7	·	3	-1	-4
CCc1nn2c(=O)cc(COc3ccc(/C=C4\C(=N)N5N=C(C)SC5=NC4=O)cc3)nc2s1	-3	16	73*	8	-4	2
Cc1nnc2nc(-c3ccccc3)nc(-c3ccccc3)n12	1	-8	3	-3	-1	-3
NS(=O)(=O)c1cccc(NC(=O)CSc2nnc(-c3ccncc3)n2C2CC2)c1	·	·	·	·	-14	4
O=C(NNS(=O)(=O)c1ccc(F)cc1)c1ccccc1O	-4	8	·	-3	-2	6
CC1=NN(C(N)=S)C(=O)C1N=Nc1c(Cl)cc([N+](=O)[O-])cc1Cl (centres undefined)	-31*	21	·	11	3	1
COc1ccc(NC(=O)c2cc(S(=O)(=O)N3CCCCC3)c[nH]2)cc1	-3	7	·	7	-8	4
NC(=S)N/N=C/c1cccc(O)c1O	-38*	14	5	9	-2	1
COc1ccc2nc3ccccc3nc2c1NC(=O)c1ccccc1Cl	-35*	0	-11	4	-10	6
O=C(CSc1nc(-c2ccccc2)nc2c1Cc1ccccc1O2)Nc1ccc(C(=O)O)cc1	·	·	87*	·	-5	·
CCn1c(C)cc(C=C2C(=O)c3ccccc3C2=O)c1C	-8	·	107*	·	-10	·
Oc1ccc(CCNc2c3ccccc3nc3ccccc23)cc1O	-39*	23	·	18	-3	0
O=c1cc2oc3cc(O)c(O)cc3c(-c3ccccc3O)c-2cc1O	·	·	150*	·	92*	·
CC(C(=O)NC1CCCCC1)N(Cc1ccccc1)C(=O)c1snc(C(N)=O)c1N (centres undefined)	0	4	·	3	0	-1
Cc1ccc2oc(=O)c(/C=C(\O)c3cccs3)nc2c1	-45*	-63	-79	-33	-1	1
Cc1ccnc(N2CCN(C(=O)CSc3nc4ccccc4nc3N3CCC(C)CC3)CC2)c1	2	1	0	3	-4	-3
O=C1C2CC=C(Cl)CC2C(=O)N1CC1Cc2ccccc2CO1 (centres undefined)	-26*	21	44	26	10	25
CN=c1scc(C)n1/N=C/c1cc(Br)c(O)c(OC)c1	2	7	5	7	9	6
